Results as given in PubChem BioAssay (NCATS).
Inconclusive results are not listed. Activity calls are given as the source filed them. The call rests on the fitted dose curve; in most records, active means well fitted curve in the direction sought with a large enough effect; inconclusive means small, poorly fitted or top-dose-only effect, or another doubt; inactive means no such curve, though single readings can be large; an effect the other way counts as inactive or inconclusive.

Assays:
MCC-13 = assay: qHTS assay to identify novel small-molecules to repurpose for Merkel cell carcinoma treatment (AID 1296009); details: MCC and control cell lines, CellTiter-Glo viability, 72 h; series mostly up to 46 µM; further: nearly all actives have a fitted effect of over 60% in size
Outline: (§1)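 72 hr, 37 degree celsius; NPC 8-pt / MIPE 11-pt dose response; compound pinned in DMSO; CellTiter-Glo, 10 min RT, luminescence; normalized to no-cell and DMSO controls.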

MCC-26 = assay: as above; details: MCC and control cell lines, CellTiter-Glo viability, 72 h; series mostly up to 46 µM
Outline: as §1

MKL-1 = assay: as above; details: MCC and control cell lines, CellTiter-Glo viability, 72 h; series mostly up to 46 µM
Outline: as §1

MKL-2 = assay: as above; details: MCC and control cell lines, CellTiter-Glo viability, 72 h; series mostly up to 46 µM
Outline: as §1

UISO = assay: as above; details: MCC and control cell lines, CellTiter-Glo viability, 72 h; series mostly up to 46 µM
Outline: as §1

WaGa = assay: as above; details: MCC and control cell lines, CellTiter-Glo viability, 72 h; series mostly up to 46 µM
Outline: as §1

C33A = assay: Primary qHTS to identify gynecologic anti-cancer compounds using libraries of approved drugs and bioactive compounds (AID 1345084); details: Gynecologic cancer cell panel viability, ATPlite luminescence, 48 h; series mostly up to 57.5 µM; further: nearly all actives have a fitted effect of over 55% in size
Outline: (§2)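 Cytotoxicity screen measuring ATP content by luciferase luminescence. Each compound is applied at five concentrations for 48 h at 37 C with 5% CO2.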

CAOV3 = assay: as above; details: Gynecologic cancer cell panel viability, ATPlite luminescence, 48 h; series mostly up to 57.5 µM
Outline: as §2

CASKI = assay: as above; details: Gynecologic cancer cell panel viability, ATPlite luminescence, 48 h; series mostly up to 57.5 µM
Outline: as §2

Es-2 = assay: as above; details: Gynecologic cancer cell panel viability, ATPlite luminescence, 48 h; series mostly up to 57.5 µM
Outline: as §2

HeLa = assay: as above; details: Gynecologic cancer cell panel viability, ATPlite luminescence, 48 h; series mostly up to 57.5 µM
Outline: as §2

Hek293T = assay: as above; details: Gynecologic cancer cell panel viability, ATPlite luminescence, 48 h, control line for the selectivity index; series mostly up to 57.5 µM
Outline: as §2

JEG-3 = assay: as above; details: Gynecologic cancer cell panel viability, ATPlite luminescence, 48 h; series mostly up to 57.5 µM
Outline: as §2

OV90 = assay: as above; details: Gynecologic cancer cell panel viability, ATPlite luminescence, 48 h; series mostly up to 57.5 µM
Outline: as §2

PA-1 = assay: as above; details: Gynecologic cancer cell panel viability, ATPlite luminescence, 48 h; series mostly up to 57.5 µM
Outline: as §2

SKOV3 = assay: as above; details: Gynecologic cancer cell panel viability, ATPlite luminescence, 48 h; series mostly up to 57.5 µM
Outline: as §2

Tov-21-G = assay: as above; details: Gynecologic cancer cell panel viability, ATPlite luminescence, 48 h; series mostly up to 57.5 µM
Outline: as §2

Tov112D = assay: as above; details: Gynecologic cancer cell panel viability, ATPlite luminescence, 48 h; series mostly up to 57.5 µM
Outline: as §2

[1] = Drug repurposing screens with cells derived from glioblastoma tumor samples (AID 1345199); details: GBM patient neurospheres viability, ATP luminescence, 48 h; further: nearly all actives have a fitted effect of over 40% in size
Outline: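 Four patient lines of CD133+ GBM neurospheres were screened at several concentrations; hits were retested in those lines plus three slower-growing GBM lines, using 48-hour treatment and ATP-based viability.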

[2] = at 45.9 µM (top of the series), tumour line B
[3] = at 46 µM (top of the series), tumour line A
[4] = at 91.6 µM (top of the series), tumour line B
[5] = at 91.6 µM (top of the series), tumour line D
[6] = at 45.9 µM (top of the series), tumour line D
On the % scale 0 is the no-effect control and ±100 the full control effect.

CCOC(=O)CC(SP(=S)(OC)OC)C(=O)OCC (centres undefined)
inactive: outcome (MCC-13) | Potency (MCC-26) | Potency (MKL-1) | Potency (MKL-2) | Potency (UISO) | Potency (WaGa) | Potency (C33A) | outcome (CAOV3) | outcome (CASKI) | Potency (Es-2) | Potency (HeLa) | outcome (Hek293T) | outcome (JEG-3) | Potency (OV90) | Potency (PA-1) | outcome (SKOV3) | Potency (Tov-21-G) | Potency (Tov112D) | activity, negative = cell killing [1, 2] -14.8% | activity, negative = cell killing [1, 3] -27.3% | activity, negative = cell killing [1, 4] -2.57% | activity, negative = cell killing [1, 5] -14%

Nc1ccccc1C(=O)O
inactive: outcome (MCC-13) | Potency (MCC-26) | Potency (MKL-1) | Potency (MKL-2) | Potency (UISO) | Potency (WaGa) | Potency (C33A) | outcome (CAOV3) | outcome (CASKI) | Potency (Es-2) | Potency (HeLa) | outcome (Hek293T) | outcome (JEG-3) | Potency (OV90) | Potency (PA-1) | Potency (Tov-21-G) | Potency (Tov112D) | activity, negative = cell killing [1, 2] 2.36% | activity, negative = cell killing [1, 6] -8.9% | activity, negative = cell killing [1, 3] -2.87%

C=CCC1([C@H](C)CCC)C(=O)NC(=O)NC1=O
inactive: outcome (MCC-13) | Potency (MCC-26) | Potency (MKL-1) | Potency (MKL-2) | Potency (UISO) | Potency (WaGa) | Potency (C33A) | outcome (CAOV3) | outcome (CASKI) | Potency (Es-2) | Potency (HeLa) | outcome (Hek293T) | outcome (JEG-3) | Potency (OV90) | Potency (PA-1) | outcome (SKOV3) | Potency (Tov-21-G) | Potency (Tov112D) | activity, negative = cell killing [1, 4] -8.55% | activity, negative = cell killing [1, 5] -0.262%

CN(C)CCc1c[nH]c2cccc(OP(=O)(O)O)c12
inactive: outcome (MCC-13) | Potency (MCC-26) | Potency (MKL-1) | Potency (MKL-2) | Potency (UISO) | Potency (WaGa) | Potency (C33A) | outcome (CAOV3) | outcome (CASKI) | Potency (Es-2) | Potency (HeLa) | outcome (Hek293T) | outcome (JEG-3) | Potency (OV90) | Potency (PA-1) | outcome (SKOV3) | Potency (Tov-21-G) | Potency (Tov112D) | activity, negative = cell killing ([1]; at 91.6 µM (top of the series), tumour line A) -30.1% | activity, negative = cell killing [1, 4] -11.6% | activity, negative = cell killing [1, 5] -12.3%

Nc1ccccc1
inactive: outcome (MCC-13) | Potency (MCC-26) | Potency (MKL-1) | Potency (MKL-2) | Potency (UISO) | Potency (WaGa) | Potency (C33A) | outcome (CAOV3) | outcome (CASKI) | Potency (Es-2) | Potency (HeLa) | outcome (Hek293T) | outcome (JEG-3) | Potency (OV90) | Potency (PA-1) | outcome (SKOV3) | Potency (Tov-21-G) | Potency (Tov112D) | activity, negative = cell killing [1, 2] -4.34% | activity, negative = cell killing [1, 6] -2.5% | activity, negative = cell killing [1, 3] -28.7%

COc1c2c(cc3c1OCO3)CCN(C)C2
inactive: outcome (MCC-13) | Potency (MCC-26) | Potency (MKL-1) | Potency (MKL-2) | Potency (UISO) | Potency (WaGa) | Potency (C33A) | outcome (CAOV3) | outcome (CASKI) | Potency (Es-2) | Potency (HeLa) | outcome (Hek293T) | outcome (JEG-3) | Potency (OV90) | Potency (PA-1) | outcome (SKOV3) | Potency (Tov-21-G) | Potency (Tov112D) | activity, negative = cell killing ([1]; at 21.2 µM (top of the series), tumour line B) -1.01% | activity, negative = cell killing ([1]; at 21.2 µM (top of the series), tumour line D) -13.1%

CCC1(c2ccc(N)cc2)CCC(=O)NC1=O (centres undefined)
inactive: outcome (MCC-13) | Potency (MCC-26) | Potency (MKL-1) | Potency (MKL-2) | Potency (UISO) | Potency (WaGa) | Potency (C33A) | outcome (CAOV3) | outcome (CASKI) | Potency (Es-2) | Potency (HeLa) | outcome (Hek293T) | outcome (JEG-3) | Potency (OV90) | Potency (PA-1) | outcome (SKOV3) | Potency (Tov-21-G) | Potency (Tov112D) | activity, negative = cell killing [1, 2] -18.5% | activity, negative = cell killing [1, 6] -18.3%
